Source: PubChem (National Center for Advancing Translational Sciences (NCATS))
Compounds with a hit are over-represented: about 6.5% of the library has one in this group of screens.
FMDV antiviral: High Throughput Screening for Foot and Mouth Disease Virus Antivirals; Potency, µM (titrated, usually from 57.9 µM), without a hit: at the top dose activity change, negative = inhibition, actives largely listed as inhibitors; hit rate 1.2% among 410,000; FMDV antiviral cell-based qHTS; calls by dose curve; tested in HEK293T cells; note: read-out not given here; potency is the fitted concentration of half-maximal effect; nearly all actives have a fitted effect of over 45% in size
Vaccinia Venus: qHTS for Stage-Specific Inhibitors of Vaccinia Orthopoxvirus: Venus Reporter Primary qHTS. AID 720580, 2013. Vaccinia virus Venus reporter expression, fluorescence. hit rate 0.46% among 330,000. Potency, µM (highest dose often 36.5 µM), without a hit: top-dose activity change, negative = inhibition, hits mostly inhibitors; calls by dose curve; tested in A549 cells; note: potency is the fitted concentration of half-maximal effect; nearly all actives have a fitted effect of over 30% in size
Vaccinia mCherry: qHTS for Stage-Specific Inhibitors of Vaccinia Orthopoxvirus: mCherry Reporter Primary qHTS | Vaccinia virus mCherry reporter infection, fluorescence | Potency, µM (top dose mostly 36.5 µM), without a hit: at the top dose activity change, negative = inhibition, hits mostly inhibitors | hit rate 0.63% among 310,000 | AID 720579, 2013; calls by dose curve; tested in A549 cells; note: potency is the fitted concentration of half-maximal effect; nearly all actives have a fitted effect of over 35% in size
Marburg entry inh: qHTS for inhibitors of binding or entry into cells for Marburg Virus; AID 540276, 2011; Potency, µM (doses to about 37.8 µM), for inactives: top-dose activity change, negative = inhibition, actives largely listed as inhibitors; hit rate 1.8% among 300,000; Marburg virus pseudotyped entry inhibition, cell reporter; calls by dose curve; tested in HEK293 cells; note: potency is the fitted concentration of half-maximal effect
HCMV inh: qHTS Assay for inhibitors of the human cytomegalovirus (HCMV). hit rate 4.5% among 410,000. HFF cells, HCMV-luciferase reporter, 72 h; stronger effect = lower value. activity change, negative = inhibition, % at 57.5 µM; in the data active = activity change below about -60%; inconclusive = no clear call, values can overlap the other calls; inactive = above about -39%
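Human foreskin fibroblasts infected with luciferase-reporter HCMV at MOI 1 PFU/cell, compounds at two doses. Luciferase measured 72 h post infection; normalized to buffer-only basal and Salinomycin (10uM) controls.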
Lassa entry inh: qHTS for Inhibitors of binding or entry into cells for Lassa Virus. Lassa virus pseudotype entry inhibition, cell reporter. Potency, µM (doses to about 37.9 µM), inactives show at the highest dose activity change, negative = inhibition, usual class: inhibitors. hit rate 1.2% among 300,000. AID 540256, 2011; calls by dose curve; tested in HEK293 cells; note: potency is the fitted concentration of half-maximal effect; nearly all actives have a fitted effect of over 50% in size
* hit, by the source's call; i = inactive; ? = inconclusive; · = no result given; + = active, no number; ! = not active in a repeat; [ ] = dose if it differs, or a comment. % is set by controls: 0 for no effect and ±100 for the full control effect.

SMILES	FMDV antiviral	Vaccinia Venus	Vaccinia mCherry	Marburg entry inh	HCMV inh	Lassa entry inh
COc1ccc(C)c2sc(N(Cc3cccnc3)C(=O)CCc3ccccc3)nc12	-6.7%	-5.5%	-16.3%	·	+	0.4%[46.1 µM]
O=C(NCC(c1cccs1)S(=O)(=O)c1cccs1)c1c(F)cccc1F (configuration not stated)	-0.6%	-6.0%	3.3%	·	9.9	10.5%[46.1 µM]
O=C(NCc1cccc(F)c1)C1CCN(c2nc3ccccc3nc2C(F)(F)F)CC1	-20.9%	8.6%	1.9%	·	-8.4	4.0%[46.1 µM]
Cc1c(C)n(CCCN(C)C)c2ncnc(Nc3ccccc3)c12	-0.7%	·	·	·	33.2	·
C=CCNC(=O)c1onc(CSc2cc(C)cc(C)c2)c1C(=O)NCC=C	-26.4%	·	3.16µM*	·	?	·
CCCN1C(=O)c2ccccc2NC1c1ccc(OC)cc1O (configuration not stated)	?	-13.6%	·	?	-91.4*	1.58µM*
NC(=O)CC(NC(=O)Cc1ccc(Br)cc1)c1ccc(N2CCC(Cc3ccccc3)CC2)c([N+](=O)[O-])c1 (configuration not stated)	?	11.2µM*	?	·	-15.3	·
CCCNc1nc(N)nc(-c2cc(Cl)ccc2OC)n1	-21.3%	-11.9%	·	-3.7%	15.0	1.7%
C[n+]1c2n(c3ccccc31)N=C(c1ccc(Br)cc1)CS2	?	·	·	?	-1.9	?
COc1ccc(C(c2c(O)cc(C)n(Cc3ccco3)c2=O)N2CCCCC2)cc1OC (configuration not stated)	-18.2%	-11.6%	-15.6%	·	16.5	7.9%[46.1 µM]
CC(C)CNC(=S)NC1CC2CCC(C1)N2Cc1ccccc1 (configuration not stated)	·	-21.4%	-20.4%	0.651µM*	-0.5	-14.4%
COC(=O)Cc1[nH]n(-c2ccccc2)c(=O)c1C(C)=Nc1ccccc1	56.9%	-2.0%	-6.6%	18.3%[46.1 µM]	?	18.8%
CS(=O)(=O)c1ccc(-c2nccc3[nH]nc(-c4cccc(F)c4)c23)cc1	·	·	·	·	-15.4	·
Cc1ccc(C(=O)Nc2nc(C)c(C(=O)Nc3ccc4c(c3)CCC4)s2)cc1	32.1%	-28.7%	i	1.12µM*	?	?
COc1ccc(C(C)=O)cc1CSc1nnc(Nc2ccc(C)cc2)s1	0.0%	-25.6%	?	?	-61.1*	?
O=C(Nc1ccc(N2CCCC2)c(Cl)c1)c1ccc([N+](=O)[O-])o1	11.8%	14.1µM*	15.8µM*	8.91µM*	-89.2*	?
FC(F)(F)c1cccc(Nc2c3c(nc4ccc(Cl)cc24)CCC3)c1	-8.2%	-17.4%[7.34 µM]	-21.1%[7.34 µM]	?	-76.2*	?
Cc1ccc(C)c(-c2[nH]ncc2CN2CCCC(CO)(Cc3ccccc3C)C2)c1 (configuration not stated)	-24.6%	1.0%	-17.5%	25.1µM*	-8.1	·
COc1ccc(N2CCN(C(=O)CN(CCc3ccccc3)S(C)(=O)=O)CC2)cc1	·	?	1.78µM*	?	-24.4	?
Cc1cccc(N2CCN(C(=O)CCc3c(C)nc4c(c3C)c(=O)n(C)c(=O)n4C)CC2)c1C	-21.8%	-4.1%	-1.1%	-10.5%[46.1 µM]	2.1	22.8%[46.1 µM]
O=C1[C@H]2[C@@H]3[C@@H](O)[C@H](O)CC(=NOCc4ccccc4)[C@@H]3CC[C@H]2C(=O)N1Cc1ccc2c(c1)OCO2	·	·	·	-17.5%[14.2 µM]	·	?
Cc1cc(S(=O)(=O)Nc2cccc([N+](=O)[O-])c2)c(C)s1	0.0%	·	·	·	-39.7	·
C(=C\c1ccco1)/c1ccc2ccccc2n1	-68.8%	9.3%[7.34 µM]	i[7.34 µM]	2.82µM*	190.6	?
CCN(CC)S(=O)(=O)c1cc(NC(=O)c2cc(-c3ccccn3)nc3ccccc23)ccc1C	-28.7%	·	·	·	15.5	·
OC(c1ccc2c(c1)CN(Cc1cccn1-c1ncccn1)CCO2)C1CCCCC1 (configuration not stated)	-19.0%	-14.9%	-14.6%	·	·	·
SMILES	FMDV antiviral	Vaccinia Venus	Vaccinia mCherry	Marburg entry inh	HCMV inh	Lassa entry inh
CN1c2ccccc2C(C)(C)C12C=Cc1cc(O)ccc1O2 (configuration not stated)	·	62.5%	i	?	-37.7	14.6µM*
COc1cc(Cl)c(C)cc1NC(=O)c1cnc2c(-c3cccc(C)c3)c(C)nn2c1C	-5.4%	-6.6%	-9.0%	·	-2.4	-6.2%[46.1 µM]
C[C@]12CC[C@@H]3c4ccc(O)cc4[C@@H](O)C[C@H]3[C@@H]1CC[C@@H]2O	·	·	·	-4.3%	·	-19.0%
COc1ccc2nc(NC(=O)Nc3ccccc3)sc2c1	16.9%	-28.5%	?	?	24.0	?
COc1ccc(Cn2cnc3cnc(Nc4ccc(C(=O)N(C)C)cc4)cc32)cc1OC	·	·	·	·	1.7	·
CCN(CC)C(=O)c1cccc(-c2csc(C(C)(O)c3ccncc3)n2)c1 (configuration not stated)	25.1µM*	-23.0%	1.3%	·	-31.6	·
CNC(=O)c1cc(-c2cccs2)on1	·	?	-26.5%	·	·	·
O=C(NCc1ccco1)c1ccc2c(c1)N(Cc1ccccc1F)C(=O)c1ccccc1S2(=O)=O	4.9%	-13.0%	-17.5%	-26.8%[46.1 µM]	-66.1*	-1.4%[46.1 µM]
Cc1ccc(NC(=O)c2c(C)oc3ccc(O)c(CN4CCCCCC4)c23)cc1	?	-5.5%[7.34 µM]	-6.1%[7.34 µM]	?	-85.3*	?
CC(C)CC(O)(c1ccccc1)C(CN1CCOCC1)c1ccccc1 (configuration not stated)	-22.9%	-16.3%	-23.1%	-9.5%[46.1 µM]	?	-5.4%[46.1 µM]
Nc1c(C(=O)NCc2cccs2)nnn1CC(=O)Nc1cccc(F)c1	-14.4%	-2.3%	-5.4%	5.0%[46.1 µM]	11.8	1.5%[46.1 µM]
COc1cc(/C=C/C(=O)OCC(=O)N2CCC(Cc3ccccc3)CC2)ccc1O	31.6µM*	-13.6%	i	-8.6%	-18.2	?
CC(C)=CCN1C(=O)C2(CC(C)=C[C@@H](C)O2)c2c(Br)cccc21 (some centres not stated)	·	·	·	11.3%[14.2 µM]	·	·
CCOC(=O)C(=CNc1ccc(NC2=NCC(C)S2)cc1)C(=O)OCC (configuration not stated)	-14.0%	?	?	?	-66.3*	?
CCOC(=O)C1=C2C=C(OC)C=CC2OC1CN(CC)CC (configuration not stated)	·	·	·	-17.3%[46.1 µM]	·	·
O=C(CSc1ncnc2nc[nH]c12)N1CCN(c2ccc(Cl)cc2)CC1	?	·	·	?	-69.1*	?
Cc1cc(O)c(Sc2ncn[nH]2)cc1NS(=O)(=O)c1ccc(Cl)cc1	-11.6%	-16.2%	-27.1%	-26.4%	-1.9	-0.5%
c1ccc(N2CCN(c3ncnc4c3oc3ccccc34)CC2)cc1	35.5µM*	-7.0%	i	?	-28.9	7.2%
Cn1cc(CN2CCCC(CO)(Cc3ccccc3)C2)c2ccccc21 (configuration not stated)	?	2.6%	-16.3%	1µM*	?	?
CC(C)C(=O)NC(=S)/C=C1/N(C)c2ccccc2C1(C)C	-29.3%	29.1%	i	-29.5%	?	-18.0%
C[n+]1c2n(c3ccccc31)N=C(c1ccc(-c3ccccc3)cc1)CS2	?	?	-24.4%	·	-98.7*	·
Cn1cnc2nc(NCCO)nc(NCc3ccccc3)c21	-14.1%	-9.9%	-9.9%	·	·	·
